# Results as given in PubChem BioAssay AID651635 (National Center for Advancing Translational Sciences (NCATS), 2012).
# Among all 400,000 compounds or so, about 1,900 (0.47%) were called active. Entries that show only a call come without a potency. About 14% were inconclusive and are not listed. Calls come from the whole dose curve; as a rule, active = well fitted cell-killing curve with a large enough effect; inconclusive = small, poorly fitted or top-dose-only effect, or effect the other way; inactive = no such curve, though single readings can be large or run the other way. Many of the other results were omitted from the sample, so actives are more common in it than they were.
# Assay: Viability Counterscreen for Primary qHTS for Inhibitors of ATXN expression; note: nearly all actives have a fitted effect of over 40% in size
# Conditions: S2 cells (HEK-293 line with an ATXN2-luciferase reporter) viability, CellTiter-Fluor protease fluorescence, 24 h; series mostly up to 56.7 µM
# Potency is the fitted concentration of half-maximal effect.
SMILES,Potency,"activity change, negative = cytotoxicity"
CCC(C(=O)OCCN(CC)CC)c1ccccc1 (configuration not stated),inactive,–
CC(OC(=O)c1cccc(S(=O)(=O)N2CCOCC2)c1)C(=O)NCC1CCCCC1 (configuration not stated),inactive,–
CCc1nc2c(OCCc3cccc(OC)c3)cccn2c1N(C)C(=O)c1ccc(C)cc1,inactive,–
O=CNc1cc(-c2ccc(C(=O)N3CCOCC3)cc2)cn2c(-c3ccc(F)cc3)cnc12,inactive,–
COCCN1CCN(C(=O)c2sc3ncnc(NCC4CCCO4)c3c2C)CC1 (configuration not stated),inactive,–
CCCCN1CC(COCc2ccccc2)OCCS1(=O)=O (configuration not stated),inactive,–
CCOC(=O)Cc1cccc(-c2cc(CCCCCCc3ccc(O[C@H]4O[C@H](COC(C)=O)[C@@H](OC(C)=O)[C@H](OC(C)=O)[C@@H]4OC(C)=O)c(-c4cccc(CC(=O)OCC)c4)c3)ccc2O[C@H]2O[C@H](COC(C)=O)[C@@H](OC(C)=O)[C@H](OC(C)=O)[C@@H]2OC(C)=O)c1,inactive,–
CC(Oc1ccccc1)C(=O)N[C@@H]1C(=O)N2[C@@H]1SC(C)(C)[C@@H]2C(=O)O (some centres not stated),inactive,–
Cc1cc2nc(C)n(CCCNC(=O)Nc3ccccc3)c2cc1C,inactive,–
CN(C)CCNC(=O)c1ccc(-c2cn3c(-c4ccc(Oc5ccccc5)cc4)cnc3cn2)cc1,inactive,–
CC(OC(=O)c1ccc([N+](=O)[O-])cc1)C(=O)NCC1CCCCC1 (configuration not stated),inactive,–
COC(=O)/C=C(/C)N,inactive,–
O=C(CCN1Cc2ccccc2OC(c2ccccc2)C1)N[C@@H]1CS(=O)(=O)C[C@H]1O (some centres not stated),inactive,–
CCN1CCN(Cc2c(O)ccc3oc(C)c(C(=O)Nc4ccc(C)cc4C)c23)CC1,inactive,–
CC1(C(=O)NCC2CCOCC2)Cc2c(-c3cccc(C(N)=O)c3)ccnc2O1 (configuration not stated),inactive,–
Cn1c(=O)[nH]c(=O)c2c1nc(N1CCN(C(c3ccccc3)c3ccccc3)CC1)n2CCO,3.16 µM (active),–
CCN(CC)CCOC(=O)c1ccc(NC(=O)CNC(=O)c2ccccc2)cc1,inactive,–
Cc1oc2ccc(O)c(CN3CCCCC3)c2c1C(=O)Nc1cccc(C(F)(F)F)c1,28.2 µM (active),–
COc1ccc(C(C#N)=C2C=CC(=NO)c3ccccc32)cc1,inactive,–
CC[C@H](C)CCCCC(=O)N[C@@H](CCN)C(=O)N[C@H](C(=O)N[C@@H](CCN)C(=O)N[C@H]1CCNC(=O)[C@H]([C@@H](C)O)NC(=O)[C@H](CCN)NC(=O)[C@H](CCN)NC(=O)[C@H](CC(C)C)NC(=O)[C@@H](CC(C)C)NC(=O)[C@H](CCN)NC1=O)[C@@H](C)O,inactive,–
O=C1NC(CC(=O)N2CCC(n3c(C4CCC4)nc4cccnc43)CC2)c2ccccc21 (configuration not stated),inactive,–

SMILES,Potency,"activity change, negative = cytotoxicity"
CC[n+]1cc(C)ccc1/C=C/c1ccc(N(C)C)cc1,25.1 µM (active),–
CC(=O)Oc1ccccc1C(=O)Nc1ncc([N+](=O)[O-])s1,39.8 µM (active),–
COc1ccccc1NC(=O)c1oc2ccccc2c1NC(=O)COc1ccccc1OC,inactive,–
CO[C@]1(NC(=O)CSC(F)F)C(=O)N2C(C(=O)O)=C(CSc3nnnn3CCO)CO[C@H]21,inactive,–
Cc1csc(NC(=O)Nc2ccccc2[N+](=O)[O-])n1,inactive,–
CC(=O)Nc1ccc(-c2cn3cccnc3n2)cc1,inactive,–
Cn1c(=O)[nH]c(=O)c2c1nc(N1CCN(CCO)CC1)n2CCSc1nc2ccccc2s1,inactive,–
O=C(Nc1ccncc1)c1ccccc1[N+](=O)[O-],inactive,–
Cc1ccccc1-c1ccc2c(c1)O[C@@H](CN(C)Cc1ccc(C(=O)O)cc1)[C@@H](C)CN([C@H](C)CO)S2(=O)=O,inactive,–
COc1cc(C(=O)OC(C)C(=O)NCC2CCCCC2)cc(NC(=O)c2ccco2)c1OC (configuration not stated),31.6 µM (active),–
CCCCC[C@H](C)N1C[C@@H](COCc2ccccc2)Oc2cc(N3CC[C@@H](N(C)C)C3)ccc2S1(=O)=O,25.1 µM (active),–
Cc1cc2ncn(CCCCOc3ccccc3)c2cc1C,inactive,–
CN1CCN(c2nc3c(c(=O)[nH]c(=O)n3C)n2Cc2cccc3ccccc23)CC1,inactive,–
CN[C@@H]1[C@@H](O)[C@@H](O[C@@H]2[C@H](O)[C@H](O[C@H]3OC(CN)=CC[C@H]3N)[C@@H](N)C[C@H]2N)OCC1(C)O (some centres not stated),inactive,–
Cc1oc2ccc(O)c(CN3CCOCC3)c2c1C(=O)Nc1cccc(Cl)c1C,inactive,–
O=C(CSC1=NCCS1)Nc1nc(-c2ccccc2)cs1,inactive,–
NCC[C@H](O)C(=O)N[C@@H]1C[C@H](N)[C@@H](O[C@H]2O[C@H](CN)[C@@H](O)[C@H](O)[C@@H]2O)[C@H](O)[C@@H]1O[C@H]1O[C@H](CO)[C@@H](O)[C@H](N)[C@@H]1O,–,-2.32% [at 0.575 µM] (inactive)
COc1ccc(OCCCn2c(C)nc3cc(C)c(C)cc32)cc1,28.2 µM (active),–
COCc1cccc(-c2csc(C(O)c3ccc(F)cc3)n2)c1 (configuration not stated),inactive,–
CC(C)(C)S(=O)N1Cc2cc(C(=O)NCCCN3CCOCC3)nc(-c3cccc(-c4cc5ccccc5o4)c3)c2[C@H]1CCO (some centres not stated),inactive,–
CC(=O)Nc1ccc(-c2csc(NC(=O)Nc3ccccc3)n2)cc1,15 µM (active),–
